# Hit rate of the full screen: of about 52,000 compounds, about 4,300 (8.3%) were called active. The list comes from a sample in which actives are over-represented; it also holds similar structures and randomly drawn compounds. A number with no mark means an inactive call. No stated cut-off is given here; in the data, active means survival mostly below about 52% (no sharp cut-off); inactive means mostly above about 56%.
# Test system: DeltatarO mutant
# Test: growth inhibition of S. aureus wild type versus tarO mutant, primary screen, teichoic acid synthesis inhibitors, RN4220, OD600 (AID 463173)
# Conditions: OD600, 18 h, stronger effect = lower value, screened at 18.75 µg/mL (by protocol)
row,SMILES,survival
1,CC(C)c1ccc(C2N3CC4(C)CN2CC(c2ccccc2)(C3)C4=O)cc1 (configuration not stated),80%
2,Cc1ccccc1Nc1c(-c2c[nH]c3ccccc23)nc2ccccn12,69%
3,Cc1ccccc1NC(=O)c1ccc2nc(Cc3ccccc3)oc2c1,102%
4,COc1cccc(C(=O)Nc2ccc3oc(-c4ccc5ccccc5c4)nc3c2)c1,55%
5,CC1CCC(NC(=O)c2ccc3c(c2)N(Cc2ccccc2)C(=O)c2ccccc2S3=O)CC1 (configuration not stated),104%
6,CCn1cc2c(n1)-c1c(oc(C(=O)Nc3cccc(C)c3C)c1C)CC2,95%
7,CCN1CCN(CCCNC(=O)Cn2nc(C)n3c(cc4cc(C)ccc43)c2=O)CC1,98%
8,CCCSCCCNC(=O)CN1C(=O)CCn2nc(-c3cn(C)c4ccccc34)cc21,77%
9,CC(C)CN(CC(C)C)CC(O)Cn1cc(/C=C/C(=O)c2ccccc2)c2ccccc21 (configuration not stated),38% (active)
10,O=C(NC1CCCCC1)C(c1ccc(O)c(O)c1)N(C(=O)Cn1nnc2ccccc21)C1CCCCC1 (configuration not stated),99%
11,O=C(C1COc2cc(S(=O)(=O)Nc3ccc(Cl)cc3)ccc2O1)N1CCCC1 (configuration not stated),71%
12,COc1ccc(N2CCN(C(=O)CNS(=O)(=O)c3ccc(Br)s3)CC2)cc1,32% (active)
13,COC(=O)c1ccc(C(=O)OC)c(NC(=O)c2c(-c3ccccc3)noc2C)c1,147%
14,Cc1ccc(OCC(=O)Nc2nnc(SCc3cc(=O)n4cccc(C)c4n3)s2)cc1,76%
15,Cc1ccc(-n2ncc3c(=O)n(Cc4ccccc4C)cnc32)cc1C,127%
16,O=C(Nc1ccccc1C(F)(F)F)C1CCN(S(=O)(=O)c2ccccc2)CC1,49% (active)
17,COc1ccccc1C(=O)NCCn1cc(SCc2ccc(C)cc2)c2ccccc21,22% (active)
18,CN(CC(=O)Nc1cccc(F)c1)S(=O)(=O)c1ccc2c(c1)n(C)c(=O)c(=O)n2C,102%
19,CC(=O)Nc1ccc(NC(=O)c2ccc3c(c2)CCN3S(=O)(=O)c2ccc(C)cc2)cc1,62%
20,O=C(c1ccccc1Cl)n1cc(Cl)cn1,95%
21,Cc1ccc(Cn2ccn(CC(=O)Nc3c(C)cc(C)cc3C)c(=O)c2=O)cc1,47%
22,Cc1cc(Cl)ccc1NC(=O)CN1C(=O)C(=O)c2ccccc21,71%
23,CC(C)(C)N(Cc1ccccc1)C(=O)CSc1nnc(CNc2ccc(F)cc2)o1,74%
24,COc1ccc(CNC(=O)c2cc3c(=O)n(C)c4ccccc4c3n2C)cc1,89%
25,COc1ccc(S(=O)(=O)c2cnc3ccc(Cl)cc3c2N2CCCCC2C)cc1 (configuration not stated),134%

row,SMILES,survival
1,Cc1ccc(CN(CC(=O)NC2CCCC2)C(=O)CSc2nnc(COc3ccccc3)o2)cc1,80%
2,CCOC(=O)CCC(=O)Nc1nnc2n1CCS2,66%
3,Cc1ccc(-c2nc(S(=O)(=O)c3ccc(C)cc3)c(SCC(=O)NC3CCCCC3)o2)cc1,51%
4,O=C(NC(=O)c1ccccc1)Nc1ccc(-n2nc(C(F)(F)F)cc2C(F)(F)F)cc1,173%
5,CN(C(=O)c1nn(C)c2c1CS(=O)(=O)c1ccccc1-2)c1cccc(Cl)c1,64%
6,CSc1nc(-c2ccc(Cl)cc2)nn1C(C)=O,57%
7,CCOc1ccccc1C(=O)Nc1ccc(S(=O)(=O)Nc2ncccn2)cc1,76%
8,COC(=O)c1sccc1S(=O)(=O)N(CC(=O)Nc1ccc(C)c(F)c1)c1ccc(C)c(C)c1,17% (active)
9,O=C(NCCc1csc2nc(-c3ccc(F)cc3)nn12)c1cccc(C(F)(F)F)c1,78%
10,Cc1cccc2cc(CN(CCO)S(=O)(=O)c3ccc(Cl)cc3)c(=O)[nH]c12,82%
11,O=c1c(=O)n(-c2cccc(Cl)c2)ccn1Cc1cccc(F)c1,66%
12,O=C(CN1C(=O)c2cccc3cccc1c23)N1CCCC1,85%
13,Cc1cc(C)cc(NC(=O)C2CCCN2S(=O)(=O)c2ccc3nc(-c4ccccc4)[nH]c3c2)c1 (configuration not stated),38% (active)
14,Cc1nc2c(-c3ccccc3)c(C)nn2c(C)c1CCC(=O)NCc1ccc(F)cc1,94%
15,COc1ccc(CC(=O)NCc2ccc3c(c2)CCN3C(=O)c2ccccc2)cc1OC,82%
16,CCc1cccc(C)c1NS(=O)(=O)c1c(C(=O)N2CCCCCC2)c(C)n(C)c1C,101%
17,CCCCOC(=O)c1ccc(NC(=O)/C(C#N)=C/c2ccc(-c3ccccc3)o2)cc1,32% (active)
18,O=C(CS(=O)(=O)c1cccc2nsnc12)Nc1ccc(F)cc1,97%
19,COc1ccc(-c2noc(-c3ccc(N4CCCCC4C)c([N+](=O)[O-])c3)n2)cc1OC (configuration not stated),104%
20,COc1ccc(C(=O)n2nc(-c3ccc(Cl)cc3)nc2NCc2ccco2)cc1,115%
21,Cc1ccccc1Cn1c(=O)n(CC2CCC(C(=O)N3CCC(C)CC3)CC2)c(=O)c2sccc21 (configuration not stated),73%
22,COc1cc(NC(=O)c2cc3cc4ccc(C)cc4nc3o2)cc(OC)c1OC,89%
23,COc1ccc(F)cc1S(=O)(=O)NCCc1sc2nc(-c3ccc(F)cc3)nn2c1C,90%
24,CC(C)(C)C(=O)N1CCN(c2nc3c(F)cccc3s2)CC1,82%
25,O=C(NCc1noc2ccccc12)N1CCN(c2ccccc2F)CC1,40%

row,SMILES,survival
1,CCOC(=O)c1ccc(NC(=O)Nc2cc3c(cc2N2CCCCC2)n(CC)c(=O)n3CC)cc1,57% (active)
2,COCCCNC(=O)CCCN1C(=O)CCn2nc(-c3cccn3C)cc21,97%
3,CCCN(C(=O)c1cc2c(=O)oc3ccc(C)cc3c2s1)c1ccc(OCC)cc1,48%
4,COc1ccc(C(=O)Nc2ccccc2-c2nc3ccccc3s2)cc1OC,7% (active)
5,COc1ccc(-c2cc(C(=O)Nc3ccn(Cc4ccc(C)cc4)n3)no2)cc1OC,57%
6,O=C(NCCc1ccccc1)c1ccc2c(c1)CCN2S(=O)(=O)c1ccccc1,38% (active)
7,CCOCCCN1C(=O)CN(C2CCCCCC2)C(=O)C1c1ccc(OCC)c(OC)c1 (configuration not stated),122%
8,COc1ccccc1OCC(=O)Nc1ccc(S(=O)(=O)N2CCN(C)CC2)cc1,78%
9,Cc1cc(C)n(C(C)CC(=O)Nc2cccc(C(F)(F)F)c2)n1 (configuration not stated),73%
10,O=C(Nc1nnc(S(=O)(=O)N2CCCCCC2)s1)c1cccc(Br)c1,9% (active)
11,O=C(COc1ccc(F)cc1)Nc1ccc(Cl)c(-c2nc3ccccc3[nH]2)c1,26% (active)
12,CCn1nc(C)c(CCN(C)C(=O)Nc2ccc(C)c(Cl)c2)c1C,88%
13,COc1ccc(NC(=O)CSc2oc(-c3cccs3)nc2S(=O)(=O)c2ccc(Br)cc2)c(OC)c1,57%
14,Cc1nn(C(=O)c2cccc([N+](=O)[O-])c2C)c(C)c1S(=O)(=O)N1CCCCCC1,-2% (active)
15,COc1cc(S(=O)(=O)N2CCN(C)CC2)c(C)cc1C,78%
16,COc1ccc(C(=O)COC(=O)c2cc(-c3ccccc3)nc3c(C)cccc23)cc1,64%
17,CCOC(=O)c1c(C)n(-c2ccccc2)c2ccc(OC(=O)c3ccccc3)cc12,3% (active)
18,Cc1ccc(NC(=O)/C(C#N)=C/c2ccccc2Cl)cc1C,34% (active)
19,COc1ccc(Br)cc1CNC(=O)c1cc(=O)[nH]c2ccc(S(=O)(=O)N3CCCCC3)cc12,84%
20,CCN1/C(=C\C(=O)C2CC2)Sc2ccccc21,81%
21,O=C(c1ccc(Br)cc1)N1CCN(CCc2ccncc2)CC1,78%
22,COc1ccc(OC)c(CNC(=O)c2c(C)oc3ncn(CC(C)C)c(=O)c23)c1,89%
23,Cc1sc(NC(=O)COc2ccc(C(C)(C)C)cc2)c(C(=O)OC(C)C)c1C,10% (active)
24,Cn1c(/C(C#N)=C/c2ccccc2Br)nc2ccccc21,79%
25,CCn1c(C)c(C2N3CC4(C)CN2CC(C)(C3)C4=O)c2ccccc21 (configuration not stated),92%

row,SMILES,survival
1,COCCCNC(=O)Cn1nc(N2CCN(c3ccccc3)CC2)ccc1=O,91%
2,COc1cccc(NC(=O)CSc2nc3ccc(NC(=O)c4ccco4)cc3s2)c1,77%
3,CCCCC(=O)Nc1cc(-c2nc3cccnc3s2)ccc1C,35% (active)
4,CCOC(=O)c1c(-c2ccc(C)cc2)csc1NC(=O)c1nc(SC(C)C)ncc1Cl,61%
5,Cc1cc(Br)cc2c1N(Cc1ccccc1OC(C)C)C(=O)C2=O,22% (active)
6,O=[N+]([O-])c1ccc(C(c2sc3nc(-c4ccco4)nn3c2O)N2CCN(c3cccc(Cl)c3)CC2)cc1 (configuration not stated),47% (active)
7,CCC(CC)c1nnc(NC(=O)CS(=O)(=O)Cc2ccccc2)s1,70%
8,COc1ccc(NC(=O)c2ccco2)cc1NC(=O)c1ccccc1[N+](=O)[O-],49%
9,O=C(O)c1ccc(N=NN2CCCCC2)cc1,75%
10,CS(=O)(=O)N(CC(=O)Nc1cccnc1)c1ccc(Cl)cc1,91%
11,Cc1ccccc1NC(=O)c1c(NC(=O)c2ccncc2)sc2c1CCC(C(C)(C)C)C2 (configuration not stated),110%
12,CCOC(=O)c1oc2c(c1C)-c1nn(Cc3cccc(Cl)c3)cc1CC2,53%
13,Cc1ccc(-c2nnc(Nc3cccc(Cl)c3)c3ccccc23)cc1S(=O)(=O)N1CCN(C)CC1,87%
14,Cc1c(Cl)cccc1-c1ccc(CNCCSc2nnnn2-c2ccccc2)o1,62%
15,CCOC(=O)c1ccc(NC(=O)CC2C(=O)OCCN2CC)cc1 (configuration not stated),61%
16,Cc1ccccc1-c1nnc(C2CCN(S(=O)(=O)c3ccc(Cl)cc3)CC2)o1,89%
17,COc1ccc(CNc2nc(-c3ccco3)nn2S(=O)(=O)c2ccc3ccccc3c2)cc1OC,58% (active)
18,CC1=Nc2cc(C(=O)NC3CCCC3)ccc2Sc2ccc(Cl)cc21,77%
19,COCCNc1c(-c2ccccc2)nc2cc(C)ccn12,69%
20,COc1ccc(Nc2ncnc3sc4c(c23)CCCC4)cc1,69%
21,CCc1ccc(NC(=O)CC2C(=O)N(c3ccc(Cl)cc3)C(=O)N2Cc2cccs2)cc1 (configuration not stated),60%
22,CCn1c(=O)cc(OCC(=O)NCc2ccc(F)cc2Cl)c2ccccc21,105%

# Reference: PubChem BioAssay AID463173 (ICCB-Longwood Screening Facility, Harvard Medical School, 2010)
